According to PubChem BioAssay:
Entries with a potency or affinity are not part of this list. Results filed as inconclusive are left out. Calls of active or inactive are those of the source. Unless noted, how the calls were made is not given here.

How the values were obtained:
[1] = cytotoxicity in PAX8-dependent RMG-1 cells, dose response, cell-based, cherry-pick (AID 687029;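 active means signal drop whose fitted half-maximal concentration is at most twice the top valid dose, in every test run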;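 further: cells exposed to compound for 96 hours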)
[2] = cytotoxicity in IOSE-T80 ovarian epithelial cells, dose response, selectivity assay for PAX8 inhibitor project, cell-based, cherry-pick (AID 687032;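 active means fitted half-maximal concentration for viability loss no higher than twice the top valid dose, in every repeat run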;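 further: cells exposed to compound for 96 h before reading; 0% = neutral control wells and -100% = 2 µM mitoxantrone kill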)
[3] = non-specific cell cytotoxicity, dose response, cytotoxicity control for PAX8 inhibitor project, plate reader, dry powder samples (AID 743021)
[4] = IGROV1 ovarian cancer cell cytotoxicity, dose response, PAX8 inhibitor project, plate reader, dry powder samples (AID 743043);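 further: more negative means fewer viable cells or more cytotoxicity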
[5] = NIH:OVCAR-3 ovarian cancer cell cytotoxicity, dose response, PAX8 inhibitor project, plate reader, dry powder samples (AID 743044); conditions: max activity: at 35 µM, stronger effect = lower value unless noted
[6] = IOSE-T80 ovarian epithelial cell cytotoxicity, dose response, cytotoxicity control for PAX8 inhibitor project, plate reader, dry powder samples (AID 743045);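 further: 0% = neutral control median and -100% = positive control median; more negative values mean more cell killing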
[7] = A2780 ovarian cancer cell cytotoxicity, dose response, cytotoxicity control, plate reader, dry powder samples (AID 743046);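 further: 0% = neutral control wells and -100% = cytotoxic reference compound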
[8] = cytotoxicity in OVCAR8 ovarian cancer cells, dose response, PAX8 project, cell-based, plate reader, dry powder samples (AID 743197)

Measured: max activity

C[C@H]1CCCCO[C@H](CN(C)C(=O)Nc2ccc(C(F)(F)F)cc2)[C@@H](C)CN([C@@H](C)CO)C(=O)c2cc(NS(=O)(=O)c3ccc(F)cc3)ccc2O1
inactive: [1] | [2] | [3] | [4] | [5] 19.1% [at 4.2 µM, stronger effect = lower value] | [6] | [7]

C[C@H](CO)N1C[C@H](C)[C@@H](CN(C)C(=O)Nc2cccc3ccccc23)OCCCC[C@H](C)Oc2ccc(NC(=O)c3ccncc3)cc2C1=O
inactive: [1] | [2] | [3] | [4] | [5] -25.1% | [6] | [7] | [8]

COc1ccc(NC(=O)N(C)C[C@H]2OCCCC[C@@H](C)Oc3ccc(NC(=O)Nc4ccc(C(F)(F)F)cc4)cc3C(=O)N([C@@H](C)CO)C[C@@H]2C)cc1
not listed: [5] | [8]
inactive: all other assays above

C[C@@H]1CN([C@H](C)CO)C(=O)c2cc(NC(=O)Nc3ccc(C(F)(F)F)cc3)ccc2O[C@@H](C)CCCCO[C@H]1CN(C)S(=O)(=O)c1ccc(F)cc1
inactive: [1] | [2] | [3] | [4] | [5] -20.5% [at 8 µM, stronger effect = lower value] | [6] | [7] | [8]

C[C@@H]1CCCCO[C@H](CN(C)C(=O)Nc2ccc(C(F)(F)F)cc2)[C@@H](C)CN([C@@H](C)CO)C(=O)c2cc(NS(=O)(=O)c3ccc(F)cc3)ccc2O1
inactive: [1] | [2] | [3] | [4] | [5] 19.5% [at 4.2 µM, stronger effect = lower value] | [6] | [7]

C[C@@H]1CCCCO[C@H](CN(C)Cc2ccc(Cl)c(Cl)c2)[C@H](C)CN([C@@H](C)CO)C(=O)c2cc(NC(=O)Nc3ccc(C(F)(F)F)cc3)ccc2O1
not listed: [5] | [8]
inactive: all other assays above
